Screens (PubChem)
MCF10A rerep: DNA re-replication induction in MCF 10a cells; MCF 10A DNA re-replication, Hoechst nuclear intensity, 48 h; Potency, µM (top dose mostly 46.1 µM), without a hit: at the top dose activity, positive = re-replication, most hits filed as activators; actives 2.9% (n = 350,000); note: potency is the fitted concentration of half-maximal effect; % of control where 0% means no effect; nearly all actives have a fitted effect of over 50% in size
SW480 rereplic: DNA re-replication induction in SW480 cells; SW480 DNA re-replication, Hoechst DNA content imaging, 48 h; Potency, µM (top dose mostly 46.1 µM), for inactives: top-dose re-replication activation, hits mostly activators; actives 1.8% (n = 340,000); note: potency is the fitted concentration of half-maximal effect; % of control where 0% means no effect; nearly all actives have a fitted effect of over 55% in size
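Image-based read-out: total Hoechst fluorescence of nuclei (405 nm excitation, 500-530 nm emission), with hits raising the fraction of high-intensity nuclei. SW480 colon cells incubated 48 hr with compounds at 37 C.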
KCNH2 3.1 block: inhibitors of human KCNH2 3.1 potassium channel isoform; U2OS KCNH2 3.1, thallium flux FluxOr; hits give low values; actives 0.95% (n = 340,000); activity change, % (tested at about 1.8 µM);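 active = maximum activity change below -70%; inconclusive = maximum activity change from -70% to -50%; inactive = maximum activity change above -50%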;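 note: thallium influx rate constant from kinetic fluorescence after stimulation buffer; % is set by controls: 0 for no effect and ±100 for the full control effect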
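We transduce U2OS cells with the mutant 3.1 virus, culture them overnight, load FluxOr with Red40 quencher for 45 min, then add stimulation buffer and read kinetically for 2 min to derive a normalized rate constant.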
hERG WT inh: KCNH2 (human, wildtype) channel inhibition; actives 0.37% (n = 340,000); U2OS, BacMam KCNH2, thallium flux FluxOr; hits give low values; activity change, % at 1.84 µM; Q12809; AID 720551;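 active = maximum activity change below -70%; inconclusive = maximum activity change between -70% and -50%; inactive = maximum activity change above -50%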; note: % is set by controls: 0 for no effect and ±100 for the full control effect
Target sequence (Q12809 whole entry, looked up): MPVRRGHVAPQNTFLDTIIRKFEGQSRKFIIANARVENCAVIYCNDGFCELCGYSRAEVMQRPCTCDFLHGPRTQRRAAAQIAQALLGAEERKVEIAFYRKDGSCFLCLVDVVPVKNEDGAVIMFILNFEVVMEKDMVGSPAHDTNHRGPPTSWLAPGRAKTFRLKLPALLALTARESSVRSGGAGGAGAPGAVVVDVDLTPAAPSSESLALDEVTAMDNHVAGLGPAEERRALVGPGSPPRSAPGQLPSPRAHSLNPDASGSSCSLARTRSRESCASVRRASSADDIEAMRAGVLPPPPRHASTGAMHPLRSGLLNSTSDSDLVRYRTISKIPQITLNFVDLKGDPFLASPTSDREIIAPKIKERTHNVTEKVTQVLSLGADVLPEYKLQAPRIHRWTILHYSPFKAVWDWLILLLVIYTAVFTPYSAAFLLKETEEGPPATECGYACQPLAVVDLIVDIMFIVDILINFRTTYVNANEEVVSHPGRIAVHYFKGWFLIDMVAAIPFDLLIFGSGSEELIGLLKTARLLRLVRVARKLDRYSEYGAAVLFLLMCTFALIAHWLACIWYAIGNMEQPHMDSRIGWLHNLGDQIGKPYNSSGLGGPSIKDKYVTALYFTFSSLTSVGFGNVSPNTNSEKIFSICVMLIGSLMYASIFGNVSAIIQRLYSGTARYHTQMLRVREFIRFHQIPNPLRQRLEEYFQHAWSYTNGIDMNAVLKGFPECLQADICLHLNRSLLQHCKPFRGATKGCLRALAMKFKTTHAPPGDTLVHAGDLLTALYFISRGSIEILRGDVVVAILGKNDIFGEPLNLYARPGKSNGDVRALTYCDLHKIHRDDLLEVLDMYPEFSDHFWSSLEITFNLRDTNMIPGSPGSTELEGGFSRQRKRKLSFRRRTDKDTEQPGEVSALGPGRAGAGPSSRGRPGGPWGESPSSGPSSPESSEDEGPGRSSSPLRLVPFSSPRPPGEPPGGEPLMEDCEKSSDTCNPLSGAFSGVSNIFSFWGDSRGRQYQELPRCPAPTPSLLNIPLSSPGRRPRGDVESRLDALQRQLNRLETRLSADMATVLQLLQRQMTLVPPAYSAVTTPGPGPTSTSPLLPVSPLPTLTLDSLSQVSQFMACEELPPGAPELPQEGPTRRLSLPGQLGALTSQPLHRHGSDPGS
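U2OS cells were transduced with wild-type KCNH2 virus (2.03 x 10^8 / mL) for 4 h at room temperature, then cultured overnight at 37 C. Thallium flux was read with FluxOr dye. Rate constants were normalized to DMSO controls.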
KB-V1 cytotox: KB-V1 MDR subline cytotoxicity; actives 3.4% (n = 400,000); AID 1347076; KB-V1 MDR cells viability, CellTiter-Glo, 72 h; Potency, µM (doses to about 46.1 µM), actives largely listed as cytotoxic; note: potency is the fitted concentration of half-maximal effect; % is set by controls: 0 for no effect and ±100 for the full control effect; nearly all actives have a fitted effect of over 60% in size
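Cytotoxicity via CellTiter-Glo luminescence after 72 h compound exposure at 37 degrees C. Cells: drug-selected KB-V1 line, DMEM phenol-red free plus 10% FBS. Compounds tested at multiple concentrations; normalized data fitted to concentration-effect curves.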
KB-3-1 tox: kills parental KB-3-1 adenocarcinoma cells; AID 1347075; Potency, µM (highest dose often 46.1 µM), hits mostly cytotoxic; actives 1.4% (n = 400,000); KB-3-1 viability, CellTiter-Glo ATP luminescence, 72 h; note: potency is the fitted concentration of half-maximal effect; % is set by controls: 0 for no effect and ±100 for the full control effect; nearly all actives have a fitted effect of over 60% in size
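72 h, 37 °C compound treatment of KB-3-1 parental cells; CellTiter-Glo added, 10 min, luminescence read. Data corrected against DMSO-only plates and normalized before curve fitting.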
* = called active by the depositor; [ ] = another dose, or the depositor's remark. Compounds with a hit are over-represented: about 7.6% of the library has one in this group of screens. Unless noted, calls come from the whole dose curve; as a rule, active = well fitted curve in the direction sought with a large enough effect; inconclusive = small, poorly fitted or top-dose-only effect, or another doubt; inactive = no such curve, though single readings can be large; an effect the other way counts as inactive or inconclusive.

For CCOc1ccc(C(=O)NC2C(=O)N3C(C(=O)O)=C(COC(C)=O)CSC23)cc1OCC (stereo unspecified) the results were MCF10A rerep 16µM*, SW480 rereplic -9%, KCNH2 3.1 block -8, hERG WT inh 3, KB-V1 cytotox inactive and KB-3-1 tox inactive.
`Cn1ccnc1C(=O)c1cc(SCC(=O)NCc2ccccc2)nc2ccccc12` gave MCF10A rerep 15µM*, SW480 rereplic inconclusive, KCNH2 3.1 block 1, hERG WT inh 2, KB-V1 cytotox inconclusive and KB-3-1 tox inconclusive.
`CC(C)(C)N(Cc1ccccc1)C(=O)COC(=O)C1CCCCC1` gave MCF10A rerep 1%, SW480 rereplic 2%, KCNH2 3.1 block -10, hERG WT inh 1, KB-V1 cytotox inactive and KB-3-1 tox inactive.
`Cc1ccc(C(=O)NCCN2CCN(C(=O)c3ccc(C)c(C)c3)CC2)cc1C` gave MCF10A rerep 6%, SW480 rereplic 3%, KCNH2 3.1 block -6, hERG WT inh 19, KB-V1 cytotox inactive and KB-3-1 tox inactive.
Screening N=c1c(C(=O)NC2CCCC2)cc2c(=O)n3ccccc3nc2n1C1CCCCC1 returned MCF10A rerep 2.9µM*, SW480 rereplic 4.6µM*, KCNH2 3.1 block -38, hERG WT inh -16, KB-V1 cytotox inconclusive and KB-3-1 tox inactive.
O=C(Cn1cnc2ccc(Cl)cc2c1=O)NC1CCS(=O)(=O)C1 (stereo unspecified) was read as MCF10A rerep 4%, SW480 rereplic inconclusive, KCNH2 3.1 block 18, hERG WT inh -5, KB-V1 cytotox inactive and KB-3-1 tox inactive.
For Cc1ccc(N2C(=O)[C@@H]3C(c4cccnc4)=NO[C@@H]3C2=O)cc1 the results were MCF10A rerep 0%, SW480 rereplic -7%, KCNH2 3.1 block 0, hERG WT inh 0, KB-V1 cytotox inactive and KB-3-1 tox inactive.
Screening COc1cccc(-c2ccc3ncnc(NCc4ccc5c(c4)OCO5)c3c2)c1 returned MCF10A rerep 16µM*, SW480 rereplic -31%[9.22 µM], KB-V1 cytotox inactive and KB-3-1 tox inactive.
`COc1cc(OC)c(-c2nn3c(-c4cc(C)[nH]n4)nnc3s2)cc1OC` gave KB-V1 cytotox inconclusive and KB-3-1 tox inactive.
For CC1(C)CC(=O)C(N=Nc2cc(C(F)(F)F)ccc2Cl)=C(O)C1 the results were MCF10A rerep 0.52µM*, SW480 rereplic -18%, KCNH2 3.1 block -7, hERG WT inh -7, KB-V1 cytotox inactive and KB-3-1 tox inactive.
`CCN(CC)C(=O)C1=C(C)N(CCC2=CCCCC2)C(=O)C(CC(=O)NCCc2ccccn2)C1` (stereo unspecified) gave KCNH2 3.1 block 18, hERG WT inh 9, KB-V1 cytotox inconclusive and KB-3-1 tox inactive.
O=C(CSc1nncs1)NCCCc1ccccc1 was read as MCF10A rerep 6%, SW480 rereplic -1%, KCNH2 3.1 block 12, hERG WT inh 20, KB-V1 cytotox inconclusive and KB-3-1 tox inactive.
For N#CCCn1nc(-c2ccc(Cl)cc2)cc1Nc1ccccc1NC(=O)C(F)(F)F the results were MCF10A rerep 1%, SW480 rereplic 5%, KCNH2 3.1 block 24, hERG WT inh 48, KB-V1 cytotox inactive and KB-3-1 tox inactive.
`CN(C)Cc1ccc(-c2nc3cccc4c3n2CCNC4=O)cc1` gave MCF10A rerep inconclusive, SW480 rereplic inconclusive, KB-V1 cytotox inactive and KB-3-1 tox 18µM*.
